Records with an inconclusive call do not appear. Calls of active or inactive are those of the source. The call rests on the fitted dose curve; in most records, active means well fitted curve in the direction sought with a large enough effect; inconclusive means small, poorly fitted or top-dose-only effect, or another doubt; inactive means no such curve, though single readings can be large; an effect the other way counts as inactive or inconclusive.
Legend:
[1] = target: Phospholipid hydroperoxide glutathione peroxidase GPX4 (Homo sapiens) (UniProt P36969); experiment: Primary qHTS Assay for Inhibitors of Recombinant Selenoprotein Glutathione Peroxidase 4 (GPX4) (AID 1845192); further: nearly all actives have a fitted effect of over 65% in size; on activity change, negative = inhibition: series mostly up to about 50 µM; on the % scale 0 is the no-effect control and ±100 the full control effect
Sequence of Phospholipid hydroperoxide glutathione peroxidase GPX4 (Homo sapiens) (P36969 whole entry, looked up): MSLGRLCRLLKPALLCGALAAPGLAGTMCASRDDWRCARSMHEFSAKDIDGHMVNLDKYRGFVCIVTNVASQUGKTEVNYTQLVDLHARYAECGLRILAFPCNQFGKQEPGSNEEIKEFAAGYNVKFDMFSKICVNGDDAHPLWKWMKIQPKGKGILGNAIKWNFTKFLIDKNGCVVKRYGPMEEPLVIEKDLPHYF
Outline: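 Steps: GPX4 plus compound, 30 min RT; add GR/GSH/NADPH master mix; start with cumene hydroperoxide; read 340/450 nm fluorescence at 0 and 15 min. Finals were 200 nM GPX4, 1 mM GSH, 0.5 mM CHP, 0.5 mM NADPH, 100 nM GR.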

[2] = target: Luciferin 4-monooxygenase (Photinus pyralis) (UniProt P08659); experiment: Primary firefly luciferase (FLuc) qHTS assay for identification of artifact compounds. (AID 1845220); further: nearly all actives have a fitted effect of over 60% in size;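 on activity change, negative = inhibition: series mostly up to about 54 µM; plate controls were DMSO vehicle for no effect and no enzyme for full effect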
Outline: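 D-luciferin and ATP (10 uM each, final) in Tris acetate buffer pH 7.6 were incubated with compounds for 15 min at room temperature. The reaction was started with 10 nM Photinus pyralis luciferase and luminescence read after 5 min. Percent inhibition was fitted to a 4-parameter Hill equation.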

[3] = Primary fluorescence-based thiol-reactive (MSTI) qHTS assay for identification of artifact compounds. (AID 1845221);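 further: series mostly up to about 54 µM; thiol-reactive compounds lower the probe fluorescence signal; nearly all actives have a fitted effect of over 65% in size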
Outline: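 Compounds were incubated 1 h at room temperature in the dark with the MSTI probe (4 uM) in PBS pH 7.4, 2% DMSO. Signals were normalized between Acetyl-MSTI and MSTI.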

[4] = test system: Nanoluciferase (engineered Oplophorus gracilirostris luciferase); experiment: Primary Nanoluciferase (NLuc) qHTS assay for identification of artifact compounds. (AID 1845222);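 further: series mostly up to about 54 µM; 0% = DMSO and -100% = no enzyme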
Outline: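 Diluted conditioned medium from NLuc-expressing S16 cells treated with compounds for 15 min at room temperature, then Nano-Glo substrate added; luminescence read after 5 min. Percent inhibition versus no-enzyme and DMSO controls fitted to 4-parameter Hill equation.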

CC1(C)CCCC2(C)C(CO)C3CCC2C31 (configuration not stated)
inactive: Potency [1] | Potency [2] | Potency [3]

C[C@@H]1O[C@@H](O[C@H]2[C@H](O)[C@@H](C(=O)O)O[C@@H](O[C@H]3CC[C@@]4(C)C(CC[C@]5(C)C4CC=C4C6CC(C)(C)CC[C@]6(C(=O)O)CC[C@]45C)C3(C)C)[C@@H]2O[C@@H]2O[C@H](CO)[C@@H](O)[C@H](O)[C@H]2O)[C@H](O)[C@H](O)[C@H]1O (some centres not stated)
inactive: Potency [1] | outcome [2] inactive [at 11.6 µM] | activity change, negative = thiol reactive [3] 296% [at 11.5 µM] | activity, negative = inhibition [4] -0.245% [at 11.6 µM]

Cc1nnc(C(C)C)n1C1CC2CCC(C1)N2CC[C@H](NC(=O)C1CCC(F)(F)CC1)c1ccccc1 (some centres not stated)
inactive: Potency [1] | Potency [2] | Potency [3] | Potency [4]

COc1cc2c(Nc3ccc(Cl)c(Cl)c3F)ncnc2cc1OCC1C[C@@H]2CN(C)C[C@@H]2C1 (some centres not stated)
inactive: Potency [1] | Potency [2] | Potency [3] | Potency [4]

COc1cc(C/C(=C/NC(C)=O)N(CC(=O)Cc2ccccc2)C(C)=O)cc2c1OCO2
inactive: Potency [1] | Potency [2] | Potency [3] | Potency [4]

C/C=C/C=C/C=C/C(=O)O[C@@H]1[C@@H](OC)C2=C(C(=O)N(C(C)C(=O)O)C2)[C@@]2(C)CCCC(C)(C)[C@H]12 (some centres not stated)
inactive: Potency [1] | Potency [2] | Potency [3] | Potency [4]

CC(=O)N[C@H]1[C@H](O[C@H]2CC[C@@]3(C)C(CC[C@]4(C)C3CC=C3C5CC(C)(C)CC[C@]5(C(=O)O)[C@H](O[C@@H]5O[C@H](CO)[C@@H](O)[C@H](O)[C@H]5O)C[C@]34C)C2(C)C)O[C@H](CO[C@@H]2OC[C@H](O)[C@H](O)[C@H]2O[C@@H]2OC[C@@H](O)[C@H](O)[C@H]2O)[C@@H](O)[C@@H]1O (some centres not stated)
inactive: Potency [1] | activity change, negative = inhibition [2] 2.58% [at 11.6 µM] | activity change, negative = thiol reactive [3] -21.6% [at 11.5 µM] | activity, negative = inhibition [4] -3.44% [at 11.6 µM]

Source: PubChem BioAssay (NCATS)
